Assay [1] in a line: anti-His antibody binders, primary screen, artefact control for SMM control protein annotation, biochemical, small-molecule microarray, 635 nm fluorescence (AID 1128).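 Also: score merges feature fluorescence with signal-to-noise for each printed compound spot.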 To be noted: anti-His Alexa647 antibody binding, higher = more signal.
Assay [2] concerns Human papillomavirus type 1a E7 protein (residues 1-88). Kind of assay: HPV1a E7 small-molecule binders, primary screen, biochemical, small-molecule microarray, residues 1-88, 635 nm (AID 1129). To be noted: small-molecule microarray binding, fluorescence 635 nm; higher = more signal.
Assay [3] has as its target Focal adhesion kinase 1 (Homo sapiens) (UniProt Q05397). In words: small-molecule microarray binders of FAK, primary screen, biochemical, 635/667 nm fluorescence, BSA, DTT (AID 1130).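 Also: composite of spot emission at 667 nm and signal to noise over triplicate slides.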 To be noted: PTK2 binding, 635 nm fluorescence, higher = more signal.
In assay [4] the test system is Fibrinogen (Alexa647-labelled). In words: fibrinogen binders on compound microarrays, profiling panel, artefact control for SMM control-protein annotation, biochemical, small-molecule microarray, 635/667 nm fluorescence (AID 1131).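 Also: z-score merges 667 nm fluorescence with per-spot signal-to-noise over triplicate slides.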 Particulars: fibrinogen-A647 binding fluorescence, higher = more signal.
Assay [5] deals with Follistatin (Homo sapiens) (UniProt P19883). In words: follistatin binders on small-molecule microarrays, primary screen, biochemical, small-molecule microarray, 635/667 nm fluorescence (AID 1132). To be noted: FST binding, 635 nm fluorescence, higher = more signal.
Sequence of Follistatin (Homo sapiens) (P19883 whole entry, looked up): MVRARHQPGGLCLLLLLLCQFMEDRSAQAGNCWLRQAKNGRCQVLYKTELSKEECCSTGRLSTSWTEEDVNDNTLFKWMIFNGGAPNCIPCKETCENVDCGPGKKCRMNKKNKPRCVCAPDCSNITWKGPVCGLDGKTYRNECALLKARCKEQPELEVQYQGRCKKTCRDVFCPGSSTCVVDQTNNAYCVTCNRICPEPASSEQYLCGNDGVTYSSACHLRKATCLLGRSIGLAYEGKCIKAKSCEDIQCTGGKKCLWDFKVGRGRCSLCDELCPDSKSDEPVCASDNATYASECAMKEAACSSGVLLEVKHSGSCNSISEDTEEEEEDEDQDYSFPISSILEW
Assay [6] concerns the target Fibroblast growth factor 2 (Homo sapiens) (UniProt P09038). Kind of assay: FGF2 binders on small-molecule microarrays, primary screen, biochemical, small-molecule microarray, 635/667 nm fluorescence (AID 1133). Particulars: small-molecule microarray binding, FGF2, fluorescence 635/667; higher = more signal.
Assay [7] is described as follows: mitochondrial membrane potential change in A549 cells, profiling panel, cell-based, JC-1 fluorescence, basal, 24 h, 100 nL (AID 1138).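 Also: A549 lung adenocarcinoma cells under basal conditions with no added stimulus; test concentration not given here.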 Particulars: higher = more signal.
The subject of assay [8] is Lefty1. Kind of assay: Lefty1 binders on small-molecule microarrays, primary screen, biochemical, small-molecule microarray, 635/667 nm fluorescence (AID 1139). To be noted: small-molecule microarray binding, fluorescence 635/667; higher = more signal.
The subject of assay [9] is wheat germ agglutinin (Triticum aestivum), Alexa647-labelled. In words: wheat germ agglutinin binders on compound microarrays, profiling panel, artefact control for SMM control-protein annotation, biochemical, small-molecule microarray, 635/667 nm fluorescence (AID 1140).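 Also: score merges 667 nm feature emission with signal to noise over triplicate slides.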 Particulars: WGA-A647 binding, 635 nm fluorescence, higher = more signal.
The target of assay [10] is Luciferin 4-monooxygenase (Photinus pyralis) (UniProt P08659). In words: firefly luciferase enzyme inhibitors, primary screen, biochemical, luminescence, purified enzyme, 2006 set (AID 1141).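 Also: cell-free assay with purified firefly luciferase at 100 ng per well in PBS; test concentration not given here.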 To be noted: SteadyGlo luminescence, 30 min, higher = more signal, called active from +8 up or from −8 down.
Sequence of Luciferin 4-monooxygenase (Photinus pyralis) (P08659 whole entry, looked up): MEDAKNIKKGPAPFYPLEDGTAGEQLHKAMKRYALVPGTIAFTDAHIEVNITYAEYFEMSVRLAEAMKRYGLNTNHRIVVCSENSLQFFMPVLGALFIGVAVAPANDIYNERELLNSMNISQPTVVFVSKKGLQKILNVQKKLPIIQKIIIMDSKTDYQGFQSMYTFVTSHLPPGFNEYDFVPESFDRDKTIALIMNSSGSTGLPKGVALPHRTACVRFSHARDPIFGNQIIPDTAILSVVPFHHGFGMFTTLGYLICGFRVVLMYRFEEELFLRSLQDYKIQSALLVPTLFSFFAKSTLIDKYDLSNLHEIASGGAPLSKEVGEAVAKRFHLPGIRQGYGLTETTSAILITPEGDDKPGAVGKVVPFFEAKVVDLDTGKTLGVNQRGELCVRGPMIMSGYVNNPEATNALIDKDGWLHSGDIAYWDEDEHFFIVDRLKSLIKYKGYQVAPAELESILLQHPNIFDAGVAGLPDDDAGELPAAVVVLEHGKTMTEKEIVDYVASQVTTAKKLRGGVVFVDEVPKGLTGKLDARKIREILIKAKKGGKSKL
The subject of assay [11] is Wnt5a (protein binding on small-molecule microarray). In words: Wnt5a binders on small-molecule microarray, primary screen, biophysical, 635/667 nm fluorescence (AID 1142).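 Also: fluorescence read at 667 nm with signal to noise per printed feature.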 Particulars: 635 nm fluorescence, higher = more signal.
Assay [12] in a line: cell viability in Huh7 cells, primary screen, cytotoxicity control for HCV replication inhibitor project, CellTiter-Glo luminescence, basal, 48 h (AID 1143).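 Also: Huh7 hepatoma cells carrying a hepatitis C replication reporter with no stimulus; test concentration not given here.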 To be noted: Huh7 HCV replicon, higher = more signal, called active from +8 up or from −8 down.
Assay [13] can be described thus: P. aeruginosa biofilm formation inhibitors, primary screen, PAO1 strain, BacTiter-Glo luminescence, LB-PBS (AID 1144). Particulars: 12 h, higher = more signal.
Assay [14] is described as follows: CREB reporter modulators without forskolin, primary screen, cell-based, PC12, CRE-LacZ reporter, unstimulated (AID 1145). To be noted: no forskolin, luminescence, 4.5 h, higher = more signal, called active from +8 up or from −8 down.
Assay [15] in a line: CREB reporter modulators under forskolin, primary screen, cell-based, PC12, CRE-LacZ reporter, forskolin-stimulated (AID 1146).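 Also: PC12 cells with 6xCRE LacZ reporter stimulated by forskolin 10 µM; beta-galactosidase reporter signal reflecting CREB driven transcription.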 To be noted: luminescence, 4.5 h, higher = more signal, called active from +8 up or from −8 down.
Assay [16] has as its target Streptavidin (Streptomyces avidinii) (UniProt P22629). In words: streptavidin binders on small-molecule microarray, primary screen, artefact control for SMM compound annotation, biophysical, 635/667 nm fluorescence (AID 1147).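 Also: signal reflects streptavidin binding to arrayed compounds as a control protein.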 To be noted: streptavidin binding, higher = more signal.
A short description of assay [17]: small-molecule binders of probe aInhba, primary screen, biochemical, small-molecule microarray, 635/667 nm fluorescence (AID 1148).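 Also: score merges 667nm spot fluorescence with signal-to-noise for antibody binding to printed compounds.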 To be noted: higher = more signal.
In assay [18] the target is Torsin-1A (Homo sapiens) (UniProt O14656). Kind of assay: torsin A binders from cell lysate, primary screen, small-molecule microarray, wild-type, 635/667 nm (AID 1149). To be noted: COS7 hTOR1A-WT lysate, 635 nm fluorescence, higher = more signal.
Sequence of Torsin-1A (Homo sapiens) (O14656 whole entry, looked up): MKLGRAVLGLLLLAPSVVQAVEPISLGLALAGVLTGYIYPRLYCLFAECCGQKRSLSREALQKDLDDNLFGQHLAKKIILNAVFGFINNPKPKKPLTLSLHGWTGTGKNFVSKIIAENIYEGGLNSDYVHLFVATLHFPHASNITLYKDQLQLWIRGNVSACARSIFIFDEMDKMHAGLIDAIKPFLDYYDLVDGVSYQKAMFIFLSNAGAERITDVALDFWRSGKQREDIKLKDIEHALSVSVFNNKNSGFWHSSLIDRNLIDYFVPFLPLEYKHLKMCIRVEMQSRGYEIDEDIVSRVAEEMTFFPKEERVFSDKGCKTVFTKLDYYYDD
Assay [19] shares this target. In words: small-molecule binders of mutant TOR1A in lysate, primary screen, cell lysate, small-molecule microarray, COS7 lysate, 635/667 nm fluorescence (AID 1150).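 Also: score pools 667 nm emission and signal to noise measuring lysate protein binding.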 To be noted: COS7 hTOR1A mutant lysate, 635 nm fluorescence, higher = more signal.
Assay [20] deals with Sonic hedgehog protein (Shh). In words: small-molecule binders of Shh protein, primary screen, biochemical, small-molecule microarray, 635/667 nm fluorescence (AID 1151).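 Also: Shh protein binding to compounds spotted on small-molecule microarray slides; score combines spot fluorescence intensity with signal-to-noise across triplicate slides.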 To be noted: small-molecule microarray binding, 635 nm fluorescence; higher = more signal.

Activity calls are given as the source filed them. Unless noted, no rule for the calls is given here.

Sequence of Fibroblast growth factor 2 (Homo sapiens) (P09038 whole entry, looked up): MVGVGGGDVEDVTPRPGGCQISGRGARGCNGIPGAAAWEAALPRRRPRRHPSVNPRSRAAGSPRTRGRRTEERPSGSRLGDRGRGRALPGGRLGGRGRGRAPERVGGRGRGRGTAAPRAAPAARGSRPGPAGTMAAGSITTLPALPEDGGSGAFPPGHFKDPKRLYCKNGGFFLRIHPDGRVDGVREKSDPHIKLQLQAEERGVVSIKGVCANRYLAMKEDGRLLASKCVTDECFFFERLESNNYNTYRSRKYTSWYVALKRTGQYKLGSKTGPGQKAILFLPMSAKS
Sequence of Streptavidin (Streptomyces avidinii) (P22629 whole entry, looked up): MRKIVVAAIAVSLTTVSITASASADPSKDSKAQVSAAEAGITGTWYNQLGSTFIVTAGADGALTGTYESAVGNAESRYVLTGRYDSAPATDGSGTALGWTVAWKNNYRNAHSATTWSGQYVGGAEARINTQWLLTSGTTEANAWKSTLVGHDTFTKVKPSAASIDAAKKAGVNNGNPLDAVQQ
Sequence of Focal adhesion kinase 1 (Homo sapiens) (Q05397 whole entry, looked up): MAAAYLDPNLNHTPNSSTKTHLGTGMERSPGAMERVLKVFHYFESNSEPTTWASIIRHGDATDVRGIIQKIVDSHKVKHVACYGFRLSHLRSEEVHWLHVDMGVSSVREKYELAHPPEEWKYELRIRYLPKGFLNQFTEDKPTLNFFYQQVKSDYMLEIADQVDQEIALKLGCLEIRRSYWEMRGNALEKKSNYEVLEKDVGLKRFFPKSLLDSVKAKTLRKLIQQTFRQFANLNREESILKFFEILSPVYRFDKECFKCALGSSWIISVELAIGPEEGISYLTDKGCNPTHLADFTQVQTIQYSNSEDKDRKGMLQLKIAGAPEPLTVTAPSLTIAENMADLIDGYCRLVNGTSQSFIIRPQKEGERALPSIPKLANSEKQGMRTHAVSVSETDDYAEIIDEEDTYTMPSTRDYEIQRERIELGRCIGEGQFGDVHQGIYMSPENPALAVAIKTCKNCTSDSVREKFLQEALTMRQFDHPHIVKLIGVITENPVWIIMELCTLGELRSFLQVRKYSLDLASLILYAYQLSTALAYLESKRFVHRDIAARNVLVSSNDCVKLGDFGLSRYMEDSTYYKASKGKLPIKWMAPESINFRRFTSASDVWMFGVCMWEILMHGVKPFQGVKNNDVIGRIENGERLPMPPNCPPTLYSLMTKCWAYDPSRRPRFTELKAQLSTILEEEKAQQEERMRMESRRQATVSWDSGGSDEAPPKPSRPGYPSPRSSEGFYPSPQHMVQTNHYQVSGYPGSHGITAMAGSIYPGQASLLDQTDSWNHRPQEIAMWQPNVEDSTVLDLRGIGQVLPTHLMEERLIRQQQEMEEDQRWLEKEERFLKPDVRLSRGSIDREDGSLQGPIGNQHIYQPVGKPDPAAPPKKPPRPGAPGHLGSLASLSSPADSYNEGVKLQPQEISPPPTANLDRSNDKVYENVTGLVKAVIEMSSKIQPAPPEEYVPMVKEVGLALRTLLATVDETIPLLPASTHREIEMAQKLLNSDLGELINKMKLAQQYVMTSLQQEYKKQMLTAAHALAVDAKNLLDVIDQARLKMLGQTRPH

As for `CCCNC(=O)[C@@H]1c2ccccc2C(=O)N(Cc2ccccc2OC)[C@H]1c1ccc(CO)cc1`, the composite z-score in assay [1] amounted to 2.08; in [2] it was 1.22; in assay [3], 0.609; in [4] it was 0.937; in [5], 0.98; in [6] it was 1.06. For the same compound, the composite z-score in assay [8] is 0.482; in assay [9] it was 0.712; in assay [11], 0.304; in [16], 0.867; in assay [17] it was -0.0066; in assay [18], -0.3. For the same compound, the composite z-score in [19] was 0.889; in assay [20], 1.52. Besides, the z-score in assay [7] was 1.53; in [10], -0.452 (inactive); in assay [12], -0.67 (inactive); in [13] it was 0.376 (inactive); in assay [14] it was 0.001 (inactive); in [15] it was -0.312 (inactive).

`C[N+](C)(C)CCCC[C@@H]1NC(=O)[C@@H]2C[C@H](C(=O)NCCCCCCNC(=O)CS)[C@H](c3ccc(O)cc3)N2C1=O`: the composite z-score in assay [1] was 0.271; in assay [2], -0.982; in [3] it was -0.531; in [4], -0.33; in [5] it was 0.0054; in [6] it was -0.117. Also, the composite z-score was -0.237 in assay [8]; -0.341 in [9]; -0.387 in assay [11]; 0.553 in assay [16]; -0.0963 in [17]; 0.296 in [18]. Further, the values for the composite z-score in assay [19] and in [20] were 0.461 and 0.586, respectively. The z-score in assay [7] is -0.122; in assay [10], 0.182 (inactive); in assay [12], -0.195 (inactive); in assay [13], -0.421 (inactive); in assay [14] it was 0.0165 (inactive); in [15], 1.45 (inactive).

`Cc1ccc(S(=O)(=O)N2C[C@@H](C(=O)O)[C@H](Sc3ccccc3)C[C@H]2c2ccccc2)cc1`: the composite z-score in [1] is 0.617; in assay [2], 1.23; in assay [3], 1.07; in assay [4], 1.06; in assay [5] it was 0.999; in [6] it was -0.194. Besides, the composite z-score was determined as 0.697 in [8]; 1.03 in assay [9]; 0.731 in assay [11]; 1.26 in assay [16]; 0.0403 in [17]; 0.301 in assay [18]. Further, the values for the composite z-score in assay [19] and in [20] were 0.714 and -0.156, respectively. The z-score in [7] is -0.0335; in assay [10], 1.88 (inactive); in assay [12], -0.763 (inactive); in assay [13], -0.103 (inactive); in assay [14], -0.667 (inactive); in assay [15], -0.356 (inactive).

As for `CN1C(=O)C2C=CC(C(O)c3c(F)cccc3Cl)N(NC(=O)OC(C)(C)C)C2C1=O` (stereo not given), the composite z-score in [1] was 1.11; in assay [2], 1.09; in [3], 0.427; in assay [4], 1.01; in assay [5], 0.453; in assay [6], -0.174. Besides, the composite z-score in assay [8] was -0.242; in assay [9] it was 0.634; in assay [11], 0.213; in assay [16], 1.18; in [17], 0.181; in assay [18], 0.622. In addition, the composite z-score is 0.591 in [19] and -0.0049 in [20]. The z-score was 0.584 in [7]; 0.682 (inactive) in assay [10]; 0.736 (inactive) in assay [12]; 0.232 (inactive) in assay [13]; 0.622 (inactive) in assay [14]; 0.947 (inactive) in [15].

For `CCCCN1CC=CC23O[C@@H]4C=CCCOC(=O)C4[C@H]2C(=O)N(CCCCCO)[C@@H]3C1=O` (stereo not given in full), the composite z-score in assay [1] was 1.88; in assay [2], -0.306; in assay [3] it was 0.779; in assay [4] it was -0.905; in [5] it was -0.592; in [6] it was -0.437. Also, the composite z-score in [8] was -0.0266; in assay [9], 0.0604; in [11], -0.276; in assay [16] it was -0.525; in assay [17], -0.233; in assay [18], 0.226. Also, the composite z-score in assay [19] is 0.735; in assay [20], -0.198. For the same compound, the z-score in assay [7] is 0.976; in assay [10], -0.469 (inactive); in assay [12], 0.342 (inactive); in assay [13], -0.0153 (inactive); in assay [14], 0.199 (inactive); in [15], 0.794 (inactive).

The record behind these values is PubChem BioAssay.
